For 20 compounds, growth inhibition, inhibition and outcome results are on record in PubChem BioAssay.

The nature of test [1]: antimalarial activity against Dd2 strain (AID 2302;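 active = growth inhibition above 50% at the single 2 µM test dose, taken to imply half-maximal potency below 2 µM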;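 note: 0% = DMSO untreated growth and 100% = chloroquine plus artemisinin killed control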). The following applies: P. falciparum Dd2 in RBCs, LDH growth readout, 72 h; at 2 µM; stronger effect = higher value.
Test [2] in a line: human hepatoma cell viability loss – ATP luminescence, cytotoxicity control for P. falciparum antimalarial project, primary screen (AID 2303;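 active = inhibition above 50%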;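 note: 0% = DMSO wells and 100% = digitonin-killed cells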). The settings on record: HepG2 viability, 24-48 h, at 10 µM, stronger effect = higher value.
The target of test [3] is L-lactate dehydrogenase (Plasmodium falciparum (isolate CDC / Honduras)) (UniProt Q27743). Briefly: PfLDH activity inhibition – cell lysate, 3D7 strain, counter-screen for P. falciparum growth inhibition project (AID 2304).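 Note: 0% = vehicle and 100% = reference inhibitor.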 The following applies: P. falciparum 3D7 crude extract, LDH APAD/NBT absorbance; at 2 µM; stronger effect = higher value.
Test [4] can be described thus: inhibition of 3D7 malaria parasite growth – strain 3D7 (AID 2306).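 Note: 0% = DMSO wells and 100% = chloroquine plus artemisinin control wells.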 The settings on record: P. falciparum 3D7 erythrocytic growth, LDH absorbance, 72 h; at 2 µM; stronger effect = higher value.
Test [5] deals with Calcium-dependent protein kinase 1 (Plasmodium falciparum (isolate 3D7)) (UniProt P62344). Briefly: PfCDPK1 kinase inhibitors, biochemical, TCAMS library (AID 1159585; cut-off not given, nearly all actives have IC50 up to about 0.98 µM;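 note: inhibitors leave more ATP so luminescence rises with inhibition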). The following applies: recombinant PfCDPK1, Kinase-Glo ATP depletion luminescence. For orientation: Kinase-Glo measures the ATP left after a reaction by luminescence.
Test [6] concerns the target Plasmodium falciparum protein kinase 6 (PK6, PF3D7_1337100) (UniProt Q8IDW1). Briefly: PfPK6 kinase inhibitors, biochemical, TCAMS library (AID 1159586). The following applies: recombinant PfPK6, Kinase-Glo ATP depletion luminescence.
The target of test [7] is Protein kinase 7 (PK7), Plasmodium falciparum 3D7 (PF3D7_0213400) (UniProt Q7YTF7). The experiment in a line: inhibition of Plasmodium PK7 catalytic activity – biochemical, TCAMS antimalarial set, Kinase-Glo luminescence (AID 1159587). The following applies: recombinant PfPK7, Kinase-Glo ATP depletion luminescence.
In test [8] the target is Calcium-dependent protein kinase 4 (Plasmodium falciparum (isolate 3D7)) (UniProt Q8IBS5). The experiment in a line: PfCDPK4 kinase inhibitors, biochemical, TCAMS library (AID 1159588; cut-off not given, nearly all actives have IC50 up to about 0.91 µM). The settings on record: recombinant PfCDPK4, Kinase-Glo ATP depletion luminescence.

Unmarked numbers belong to inactive results. For some of these results: Results with a measured potency or affinity are listed apart. Calls of active or inactive are those of the source. Unless noted, the rule behind the calls is not given here.

Chain of Plasmodium falciparum protein kinase 6 (PK6, PF3D7_1337100) (Q8IDW1 1-305): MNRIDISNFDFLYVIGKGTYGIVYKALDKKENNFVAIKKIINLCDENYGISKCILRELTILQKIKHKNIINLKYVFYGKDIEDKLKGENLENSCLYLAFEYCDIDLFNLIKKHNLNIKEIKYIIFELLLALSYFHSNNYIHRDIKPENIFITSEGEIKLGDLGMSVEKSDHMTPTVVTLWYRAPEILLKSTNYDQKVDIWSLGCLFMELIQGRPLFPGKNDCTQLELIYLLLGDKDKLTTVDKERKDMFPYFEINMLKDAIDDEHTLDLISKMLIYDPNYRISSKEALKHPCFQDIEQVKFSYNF
Chain of Calcium-dependent protein kinase 4 (Plasmodium falciparum (isolate 3D7)) (Q8IBS5 whole entry, looked up): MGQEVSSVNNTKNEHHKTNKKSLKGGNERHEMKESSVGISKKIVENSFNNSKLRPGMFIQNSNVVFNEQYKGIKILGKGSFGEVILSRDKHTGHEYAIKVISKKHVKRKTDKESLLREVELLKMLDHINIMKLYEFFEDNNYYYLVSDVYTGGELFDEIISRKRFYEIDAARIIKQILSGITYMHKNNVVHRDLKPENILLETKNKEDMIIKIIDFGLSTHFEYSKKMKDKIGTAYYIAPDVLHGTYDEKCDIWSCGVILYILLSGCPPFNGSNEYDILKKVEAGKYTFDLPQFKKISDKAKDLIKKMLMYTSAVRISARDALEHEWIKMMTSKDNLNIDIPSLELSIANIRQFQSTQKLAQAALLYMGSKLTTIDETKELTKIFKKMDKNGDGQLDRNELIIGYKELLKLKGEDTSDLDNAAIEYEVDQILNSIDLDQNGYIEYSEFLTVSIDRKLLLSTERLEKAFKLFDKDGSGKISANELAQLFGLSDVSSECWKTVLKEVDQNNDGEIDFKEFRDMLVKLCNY
Chain of Calcium-dependent protein kinase 1 (Plasmodium falciparum (isolate 3D7)) (P62344 whole entry, looked up): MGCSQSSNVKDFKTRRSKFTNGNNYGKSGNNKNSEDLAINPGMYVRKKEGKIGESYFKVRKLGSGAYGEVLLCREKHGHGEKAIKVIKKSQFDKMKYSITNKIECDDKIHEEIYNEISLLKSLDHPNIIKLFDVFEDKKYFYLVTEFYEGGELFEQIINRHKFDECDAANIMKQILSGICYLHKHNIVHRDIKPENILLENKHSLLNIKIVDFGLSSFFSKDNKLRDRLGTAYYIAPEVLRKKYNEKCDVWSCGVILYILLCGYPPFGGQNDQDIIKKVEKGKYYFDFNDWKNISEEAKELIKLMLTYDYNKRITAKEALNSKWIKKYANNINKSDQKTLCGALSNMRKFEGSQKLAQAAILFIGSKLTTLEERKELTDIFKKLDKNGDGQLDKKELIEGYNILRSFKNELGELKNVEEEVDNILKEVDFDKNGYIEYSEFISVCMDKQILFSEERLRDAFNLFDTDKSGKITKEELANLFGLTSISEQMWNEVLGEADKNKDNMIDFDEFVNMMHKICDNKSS
Chain of Protein kinase 7 (PK7), Plasmodium falciparum 3D7 (PF3D7_0213400) (Q7YTF7 1-343): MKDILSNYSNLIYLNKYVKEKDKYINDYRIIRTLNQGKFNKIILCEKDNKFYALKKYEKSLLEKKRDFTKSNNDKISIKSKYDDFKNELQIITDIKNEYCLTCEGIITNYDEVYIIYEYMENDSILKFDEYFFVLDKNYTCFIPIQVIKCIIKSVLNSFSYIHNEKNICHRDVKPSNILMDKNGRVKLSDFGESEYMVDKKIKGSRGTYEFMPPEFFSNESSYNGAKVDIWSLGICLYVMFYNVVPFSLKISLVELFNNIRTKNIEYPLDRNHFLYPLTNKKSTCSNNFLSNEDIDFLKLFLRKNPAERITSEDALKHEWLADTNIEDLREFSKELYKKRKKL
Chain of L-lactate dehydrogenase (Plasmodium falciparum (isolate CDC / Honduras)) (Q27743 whole entry, looked up): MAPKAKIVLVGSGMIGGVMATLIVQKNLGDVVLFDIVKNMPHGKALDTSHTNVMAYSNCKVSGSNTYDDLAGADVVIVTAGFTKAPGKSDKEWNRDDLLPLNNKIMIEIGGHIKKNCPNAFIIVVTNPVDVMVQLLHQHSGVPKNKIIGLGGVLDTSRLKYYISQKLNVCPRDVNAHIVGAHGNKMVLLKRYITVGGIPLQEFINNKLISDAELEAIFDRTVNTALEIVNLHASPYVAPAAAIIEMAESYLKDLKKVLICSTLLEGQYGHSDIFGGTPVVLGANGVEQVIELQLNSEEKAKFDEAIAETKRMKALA

For orientation: inhibition means the drop in the measured response relative to a control, in per cent. With `Cc1c(-c2ccc(C(=O)NC3CC(C)(C)NC(C)(C)C3)cc2)[nH]c2cc(Cl)c(Cl)cc12`, the growth inhibition in test [1] is 68% (active); in test [4], 98% (active). Besides, the inhibition in test [2] is 34%; in test [3] it was 0%. Moreover, the result in test [5], in test [6], in test [7] and in test [8] was inactive.
For `Oc1ccc(CCNc2nc(NCCCOc3cccc(-c4ccccc4)c3)nc(N3CCNCC3)n2)cc1`, the growth inhibition in test [1] is 14%; in test [4], 89% (active). The results for the inhibition in test [2] and in test [3] were 40% and -2%, respectively. Moreover, the result in test [5], in test [6], in test [7] and in test [8] was inactive.
For `CC(Cc1ccc(OCCN2CCN(c3cccc(Cl)c3)CC2)cc1)NCC(O)c1cccc(Cl)c1` (stereo not given), the figures for the growth inhibition in test [1] and in test [4] were 91% (active) and 93% (active), respectively. The inhibition in test [2] is 48%; in test [3], 3%. The result in test [5], in test [6], in test [7] and in test [8] was inactive.
For the compound `NC1=NCN(OCc2ccc(Cl)c(Cl)c2)C(N)=N1`, the growth inhibition was 4% in test [1] and 95% (active) in test [4]. Further, the inhibition in test [2] was 14%; in test [3], -3%. Besides, the result in test [5], in test [6], in test [7] and in test [8] was inactive.
For the compound `O=C(NCC(CCCN1CCC(c2c[nH]c3ccccc23)CC1)c1ccccc1)Nc1ccc(Cl)c(Cl)c1` (stereo not given), the growth inhibition in test [1] is 64% (active); in test [4], 101% (active). Also, the inhibition in test [2] was 38%; in test [3] it was 1%. In addition, the result in test [5], in test [6], in test [7] and in test [8] was inactive.
With `COc1cc2ccccc2c(CON2C(N)=NC(N)=NC2(C)C)c1OC`, the growth inhibition in test [1] is 10%; in test [4], 96% (active). For the same compound, the inhibition in test [2] is 2%; in test [3], 1%. The result in test [5], in test [6], in test [7] and in test [8] was inactive.
With `CNC(=O)c1cnc(Nc2ccc(N3CCN(C)CC3)cc2)nc1Nc1cccc(OC)c1`, the growth inhibition in test [1] was 101% (active); in test [4], 100% (active). For the same compound, the values for the inhibition in test [2] and in test [3] were 19% and 5%, respectively. The outcome in test [5], in test [6], in test [7] and in test [8] was inactive.
As for `Cc1cc(C(=O)NC2CCN(Cc3ccccc3)CC2)ccc1-c1nc2ccc(C(F)(F)F)cc2[nH]1`, the values for the growth inhibition in test [1] and in test [4] were 2% and 95% (active), respectively. Further, the results for the inhibition in test [2] and in test [3] were 19% and -1%, respectively. Also, the result in test [5], in test [6], in test [7] and in test [8] was inactive.
In the case of `CN1CCC(NCc2cccc(-c3ccc(S(=O)(=O)NCc4ccccc4)cc3)c2)CC1`, the growth inhibition in test [1] was 93% (active); in test [4] it was 100% (active). Moreover, the inhibition in test [2] was 61% (active); in test [3], 0%. Besides, the result in test [5], in test [6], in test [7] and in test [8] was inactive.
In the case of `COc1ccc(CNC(=O)c2cnc3c(O)cccc3c2Nc2cccc(NC(=O)c3ccc(Cl)c([N+](=O)[O-])c3)c2)cc1`, the growth inhibition in test [1] was 21%; in test [4], 86% (active). Besides, the inhibition is 48% in test [2] and 1% in test [3]. For the same compound, the result in test [5], in test [6], in test [7] and in test [8] was inactive.
As to `Cc1nc2ccc3ccc(CNc4ccc5c(c4)CN([C@@H](CCC(=O)O)C(=O)O)C5=O)cc3c2c(=O)[nH]1`, the values for the growth inhibition in test [1] and in test [4] were 95% (active) and 94% (active), respectively. For the same compound, the inhibition is 41% in test [2] and 2% in test [3]. Moreover, the outcome in test [5], in test [6], in test [7] and in test [8] was inactive.
As to `CC(=O)c1ccc(N2C(=O)C3C(Cc4ccc(OC(C)(C)C)cc4)NC4(C(=O)N(Cc5ccc(C(C)(C)C)cc5)c5ccccc54)C3C2=O)cc1` (stereo not given), the results for the growth inhibition in test [1] and in test [4] were 81% (active) and 86% (active), respectively. Moreover, the inhibition in test [2] is 13%; in test [3], 4%. Moreover, the result in test [5], in test [6], in test [7] and in test [8] was inactive.
For the compound `COc1ccc2cc(-c3nc(-c4c(Cl)cccc4Cl)[nH]c3-c3ccnc(NCCC4CCCN4C)c3)ccc2c1` (stereo not given), the values for the growth inhibition in test [1] and in test [4] were 82% (active) and 100% (active), respectively. Further, the inhibition in test [2] is 11%; in test [3], 2%. Besides, the outcome in test [5], in test [6], in test [7] and in test [8] was inactive.
In the case of `Cc1ccnc(Nc2nc(-c3ccccn3)cs2)c1`, the values for the growth inhibition in test [1] and in test [4] were 87% (active) and 100% (active), respectively. The inhibition in test [2] is 45%; in test [3], -4%. Besides, the outcome in test [5], in test [6], in test [7] and in test [8] was inactive.
Consider `COc1ccc2nc3cc(Cl)ccc3c(N)c2c1`, for which the values for the growth inhibition in test [1] and in test [4] were 100% (active) and 102% (active), respectively. For the same compound, the inhibition in test [2] is 100% (active); in test [3], -5%. In addition, the result in test [5], in test [6], in test [7] and in test [8] was inactive.
`Cc1nc(-c2cccc3c(NC(=O)N4CCc5cc6nccc(N7CCN(C)CC7)c6cc54)cccc23)no1`: the growth inhibition is 97% (active) in test [1] and 100% (active) in test [4]. The inhibition was 45% in test [2] and 2% in test [3]. Moreover, the result in test [5], in test [6], in test [7] and in test [8] was inactive.
On to `Cc1cc(N[C@@H](Cc2ccccc2)C(=O)NCCc2ccccc2)nc(NCC2CCCCC2)n1`, for which the growth inhibition in test [1] was 95% (active); in test [4], 101% (active). For the same compound, the inhibition in test [2] was 24%; in test [3] it was -2%. The result in test [5], in test [6], in test [7] and in test [8] was inactive.
As to `CS(=O)(=O)c1ccc(CCNCc2ccc(-c3ccc(CN(C(=O)C4CC(=O)c5ccccc54)C4Cc5ccccc5C4)cc3)nc2)cc1` (stereo not given), the figures for the growth inhibition in test [1] and in test [4] were 21% and 90% (active), respectively. Moreover, the inhibition in test [2] was 5%; in test [3], -7%. The outcome in test [5], in test [6], in test [7] and in test [8] was inactive.
As to `CCOc1ccc(NC(=O)c2cccc(CN3CCCN(Cc4cccc(O)c4)CC3)c2)cc1`, the figures for the growth inhibition in test [1] and in test [4] were 23% and 95% (active), respectively. In addition, the inhibition in test [2] was 22%; in test [3], 0%. Besides, the outcome in test [5], in test [6], in test [7] and in test [8] was inactive.
As to `CN(C)CCOc1cc(O)c2c(c1)OC(C)(C)C=C2c1cccs1`, the growth inhibition is 10% in test [1] and 99% (active) in test [4]. The inhibition in test [2] was 29%; in test [3], -2%. The result in test [5], in test [6], in test [7] and in test [8] was inactive.
